PubChem BioAssay
For some assays here: Measured potencies and affinities stand elsewhere. Calls of active or inactive are those of the source.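 Rule for the calls, unless noted: active = earlier screen potentiator hit that boosts the TRPC4 ion channel at some dose, with a dose response; inactive = no potentiation, no dose response, or not a prior hit.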

Legend:
[1] = system: TRPC4 beta (transient receptor potential cation channel C4), mouse; test: activators of mouse TRPC4 channel, confirmation, cell-based, Fluo4 calcium, HEK293 TRPC4beta/mu-opioid, duplicates, 10 µM (AID 2426;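 active = fluorescence ratio normalized to control raised more than 50% in primary screen plus both repeat runs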); conditions: Fluo4 calcium fluorescence, at 10 µM; stronger effect = higher value
[2] = system: transient receptor potential cation channel C4 beta (TRPC4), mouse; test: activators of mouse TRPC4 channel, confirmation, cell-based, second round, Fluo4, HEK293 TRPC4beta/mu-opioid, 1 µM (AID 2461;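 active = primary screen active and over 50% activation in each of two duplicate runs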); conditions: Fluo4 calcium fluorescence, at 1 µM; stronger effect = higher value
[3] = system: TRPC4 (transient receptor potential cation channel C4 beta), mouse; test: positive allosteric modulators of mouse TRPC4, confirmation, cell-based, second round, Fluo-4, HEK293 TRPC4beta/mu-opioid, 1 µM (AID 2554;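 active = primary screen hit whose fluorescence ratio, in both repeats, exceeds the weak agonist control mean by 3 SD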); conditions: DAMGO EC20, Fluo-4 calcium flux, at 1 µM; stronger effect = higher value
[4] = system: TRPC4 beta (transient receptor potential cation channel C4), mouse; test: positive allosteric modulators of mouse TRPC4, confirmation, cell-based, Fluo-4, HEK293 TRPC4beta/mu-opioid (AID 2555;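 active = primary screen hit whose calcium fluorescence ratio, in both repeats, exceeds the weak agonist control mean by 3 SD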); conditions: DAMGO EC20, Fluo-4 calcium flux, at 10 µM; stronger effect = higher value
[5] = biological target: Short transient receptor potential channel 4 (Mus musculus) (UniProt Q9QUQ5); test: inhibitors of mouse TRPC4 channel, confirmation, cell-based, Fluo4, HEK293 TRPC4beta/mu-opioid (AID 2636;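 active = calcium signal cut by more than 3 SD below the full-agonist control yet still positive, in both repeats and the earlier primary screen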); conditions: DAMGO, Fluo4 calcium flux, at 10 µM; stronger effect = higher value
[6] = biological target: Short transient receptor potential channel 4 (Mus musculus) (UniProt Q9QUQ5); test: inhibitors of mouse TRPC4 channel, confirmation, cell-based, second round, Fluo4, HEK293 TRPC4beta/mu-opioid, 1 µM (AID 2637;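 active = calcium signal ratio cut to more than 3 SD under the fully stimulated control mean yet still positive, in both repeats and the primary screen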;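 for inhibition: percent of integrated ratio relative to wells lacking test compound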); conditions: Fluo4 calcium flux, DAMGO, at 1 µM; stronger effect = higher value
[7] = biological target: Short transient receptor potential channel 4 (Mus musculus) (UniProt Q9QUQ5); test: mouse TRPC4 channel activators, dose response, cell-based, HEK293 TRPC4/mu-opioid, Fluo-4 calcium (AID 434937;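 active = primary screen activator hit with a dose response curve and TRPC4 channel activation at any tested dose; inactive = no activation, no dose response, or not a primary hit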)
[8] = biological target: Short transient receptor potential channel 4 (Mus musculus) (UniProt Q9QUQ5); test: TRPC4 positive allosteric modulators, dose response, cell-based, HEK293 TRPC4/mu-opioid, Fluo-4 calcium, EC20 DAMGO (AID 434941);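 note: calcium entry triggered by an EC20 dose of DAMGO at the co-expressed mu-opioid receptor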
[9] = biological target: Short transient receptor potential channel 6 (Mus musculus) (UniProt Q61143); test: inhibition of mouse TRPC6 channel, confirmation, selectivity assay for TRPC4 inhibitor project, cell-based, HEK293, membrane potential dye, duplicate (AID 434948;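 active = active in primary screen and both duplicates, each dropping signal beyond three positive-control SD with fluorescence still positive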); conditions: HEK293 TRPC6, membrane potential dye fluorescence, at 10 µM, stimulated with maximal-effect acetylcholine; stronger effect = higher value
[10] = biological target: Short transient receptor potential channel 6 (Mus musculus) (UniProt Q61143); test: activation of mouse TRPC6 channel, confirmation, selectivity assay for TRPC4 activator project, cell-based, HEK293, membrane potential dye, duplicate (AID 434950;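 active = membrane potential signal rise above negative control mean plus 3 SD in both duplicates, also active in the earlier TRPC4 screen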); conditions: HEK293 TRPC6, membrane potential fluorescence, at 10 µM; stronger effect = higher value
[11] = biological target: Short transient receptor potential channel 6 (Mus musculus) (UniProt Q61143); test: TRPC6 potentiation by TRPC4 potentiator hits, confirmation, selectivity assay for TRPC4 potentiator project, HEK293 cells, membrane potential dye, duplicate (AID 434952;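 active = compound raising the membrane signal above positive-control mean plus 3 SD in both repeats, and a primary screen hit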); conditions: HEK293 TRPC6, membrane potential dye fluorescence, at 10 µM, maximal acetylcholine added after compound; stronger effect = higher value
[12] = biological target: Short transient receptor potential channel 4 (Mus musculus) (UniProt Q9QUQ5); test: calcium flux activators in TRPC4/5HT1a cells, counter-screen for TRPC4 activator project, cell-based, second counter screen, HEK293 TRPC4/5HT1a, Fluo-4 (AID 434977;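 active = calcium signal rise above buffer-control mean plus 5 SD in both duplicates, and also a hit in the primary screen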); conditions: Fluo-4 calcium flux, at 10 µM; stronger effect = higher value
[13] = calcium flux inhibitors in TRPC4/5HT1a cells, confirmation, counter-screen for TRPC4 inhibitor project, cell-based, second counter screen, HEK293 TRPC4/5HT1a, Fluo-4 (AID 434978;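 active = primary screen active whose calcium signal fell more than 3 SD beyond the full-serotonin control mean in both duplicate plates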;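 for outcome: serotonin given first at submaximal then at maximal dose after compound preincubation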); conditions: Fluo-4 calcium flux, at 10 µM, serotonin added to trigger calcium flux; stronger effect = higher value
[14] = system: TRPC4 (mouse), co-expressed with 5HT1a in HEK293; test: calcium flux potentiators in TRPC4/5HT1a cells, confirmation, counter-screen for TRPC4 potentiator project, cell-based, second counter screen, HEK293 TRPC4/5HT1a, Fluo-4 (AID 434979;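 active = signal rise over 3 SD above mean of control wells given weak agonist, in both repeats and first screen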); conditions: Fluo-4 calcium flux, at 10 µM, serotonin added at its EC20 dose; stronger effect = higher value
[15] = calcium flux activation in mu-opioid HEK293 cells, confirmation, counter-screen for TRPC4 activator project, cell-based, HEK293 mu-opioid receptor line (AID 449723;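 active = hit in primary screen, with calcium signal over 5 SD above buffer well mean in both duplicates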;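 note: counter screen cells carry the mu-opioid receptor alone and lack TRPC4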); conditions: Fluo-4 calcium fluorescence, at 10 µM; stronger effect = higher value
[16] = calcium flux enhancement in mu-opioid HEK293 cells, confirmation, counter-screen for TRPC4 allosteric potentiator project, cell-based, HEK293 mu-opioid receptor line (AID 449724;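 active = calcium signal rise more than 3 SD above the low-dose agonist control mean, in both duplicate plates and the primary screen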); conditions: Fluo-4 calcium flux, at 10 µM, compound added before EC20 DAMGO stimulus; stronger effect = higher value

Sequence of Short transient receptor potential channel 4 (Mus musculus) (Q9QUQ5 whole entry, looked up): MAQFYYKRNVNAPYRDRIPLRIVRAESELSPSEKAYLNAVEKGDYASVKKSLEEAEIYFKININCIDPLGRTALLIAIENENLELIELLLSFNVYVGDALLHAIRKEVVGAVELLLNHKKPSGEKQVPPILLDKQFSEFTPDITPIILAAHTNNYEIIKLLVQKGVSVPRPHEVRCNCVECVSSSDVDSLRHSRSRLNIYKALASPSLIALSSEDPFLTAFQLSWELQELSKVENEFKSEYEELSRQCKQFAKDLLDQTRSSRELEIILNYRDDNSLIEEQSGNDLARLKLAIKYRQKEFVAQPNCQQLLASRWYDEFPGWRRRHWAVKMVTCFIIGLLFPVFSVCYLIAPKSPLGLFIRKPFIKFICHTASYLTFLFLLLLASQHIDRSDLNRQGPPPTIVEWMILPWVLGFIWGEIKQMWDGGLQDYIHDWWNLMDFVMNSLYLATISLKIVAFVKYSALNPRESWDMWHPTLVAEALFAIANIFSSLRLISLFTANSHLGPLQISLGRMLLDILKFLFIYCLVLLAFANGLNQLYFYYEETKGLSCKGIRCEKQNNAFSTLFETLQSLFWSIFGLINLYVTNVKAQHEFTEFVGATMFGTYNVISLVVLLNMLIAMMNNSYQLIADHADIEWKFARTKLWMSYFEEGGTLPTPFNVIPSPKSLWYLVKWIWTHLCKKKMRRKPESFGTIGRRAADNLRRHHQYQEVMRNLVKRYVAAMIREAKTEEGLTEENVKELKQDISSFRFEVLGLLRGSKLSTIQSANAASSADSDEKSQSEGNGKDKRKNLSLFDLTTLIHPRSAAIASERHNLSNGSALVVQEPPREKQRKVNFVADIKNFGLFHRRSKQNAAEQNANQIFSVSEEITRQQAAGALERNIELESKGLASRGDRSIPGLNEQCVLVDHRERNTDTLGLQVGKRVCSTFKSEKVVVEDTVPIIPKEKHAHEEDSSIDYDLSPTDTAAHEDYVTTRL
Sequence of Short transient receptor potential channel 6 (Mus musculus) (Q61143 whole entry, looked up): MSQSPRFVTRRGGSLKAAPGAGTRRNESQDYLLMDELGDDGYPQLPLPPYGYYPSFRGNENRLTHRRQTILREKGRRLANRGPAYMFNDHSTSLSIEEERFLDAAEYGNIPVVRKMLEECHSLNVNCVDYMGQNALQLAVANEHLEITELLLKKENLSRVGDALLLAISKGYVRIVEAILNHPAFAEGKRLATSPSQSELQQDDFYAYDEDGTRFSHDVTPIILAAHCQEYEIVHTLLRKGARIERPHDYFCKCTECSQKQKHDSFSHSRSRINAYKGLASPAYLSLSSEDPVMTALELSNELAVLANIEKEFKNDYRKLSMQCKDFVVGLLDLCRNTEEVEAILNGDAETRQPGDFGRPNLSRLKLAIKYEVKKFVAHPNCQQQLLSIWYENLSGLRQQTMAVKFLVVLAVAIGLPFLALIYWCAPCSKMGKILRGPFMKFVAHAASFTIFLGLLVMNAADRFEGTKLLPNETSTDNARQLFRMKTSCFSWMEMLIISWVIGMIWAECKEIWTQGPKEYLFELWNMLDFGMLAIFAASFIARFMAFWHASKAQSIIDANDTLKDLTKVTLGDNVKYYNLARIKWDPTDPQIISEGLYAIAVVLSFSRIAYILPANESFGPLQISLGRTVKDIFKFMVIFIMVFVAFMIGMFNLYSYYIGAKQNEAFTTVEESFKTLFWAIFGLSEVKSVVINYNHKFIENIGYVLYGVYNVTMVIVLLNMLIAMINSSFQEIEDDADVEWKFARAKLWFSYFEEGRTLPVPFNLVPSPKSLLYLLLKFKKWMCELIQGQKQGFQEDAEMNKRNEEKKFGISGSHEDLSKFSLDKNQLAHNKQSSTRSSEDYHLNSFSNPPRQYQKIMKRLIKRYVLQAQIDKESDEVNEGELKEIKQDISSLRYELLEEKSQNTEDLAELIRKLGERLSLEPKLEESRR

SMILES	outcome [1]	outcome [2]	outcome [3]	outcome [4]	inhibition [5]	outcome [6]	outcome [7]	outcome [8]	outcome [9]	outcome [10]	outcome [11]	outcome [12]	inhibition [13]	outcome [14]	outcome [15]	outcome [16]	inhibition [9]	outcome [5]	inhibition [6]	outcome [13]
CC(=O)N(c1ccc(Cl)cc1)c1c[nH]c2ccccc12	inactive	inactive	inactive	inactive	94% (active)	inactive	inactive	inactive	inactive	inactive	inactive	inactive	22.3% (active)	inactive	inactive	inactive				
Nc1c2c(nc3ccccc13)N(c1ccccc1)CC2	inactive	inactive	inactive	inactive	77% (active)	inactive	inactive	inactive		inactive	inactive	inactive	31.2% (active)	inactive	inactive	inactive	26% (active)			
CC1CCCN(c2c3c(nc4ccccc24)CCCC3)C1 (centres undefined)	inactive	inactive	inactive	inactive		inactive	inactive	inactive	inactive	inactive	inactive	inactive	27.9% (active)	inactive	inactive	inactive		inactive		
COc1ccc(F)cc1C(=O)C1CCCN(Cc2ccc3c(c2)OCCO3)C1 (centres undefined)	inactive	inactive	inactive	inactive	94% (active)	inactive	inactive	inactive	inactive	inactive	inactive	inactive	38.7% (active)	inactive	inactive	inactive				
COc1ccccc1N1CCc2c(C)nc3c(OC)cccc3c21	inactive	inactive	inactive	inactive	92% (active)		inactive	inactive		inactive	inactive	inactive	16.3% (active)	inactive	inactive	inactive	29% (active)		44% (active)	
CSC1=NC2(CCCCC2)C2=C(CCCC2)N1	inactive	inactive	inactive	inactive	96% (active)	inactive	inactive	inactive	inactive	inactive	inactive	inactive	33% (active)	inactive	inactive	inactive				
COc1ccc(OC)c(Nc2cc(-c3ccccc3)nc(N)n2)c1	inactive	inactive	inactive	inactive	100% (active)		inactive	inactive		inactive	inactive	inactive	37.9% (active)	inactive	inactive	inactive	55.5% (active)		49% (active)	
CCOC(=O)C1(Cc2ccccc2C)CCCN(Cc2ccc(NC(C)=O)cc2)C1 (centres undefined)	inactive	inactive	inactive	inactive	83% (active)	inactive	inactive	inactive	inactive	inactive	inactive	inactive		inactive	inactive	inactive				inactive
OCCNCc1cc(Br)ccc1OCc1ccc(F)cc1	inactive	inactive	inactive	inactive	94% (active)		inactive	inactive	inactive	inactive	inactive	inactive	21.1% (active)	inactive	inactive	inactive			45% (active)	
CCc1cccc(OCC(=O)Nc2ccc(C(=O)O)cc2NC(=O)COc2cccc(CC)c2)c1	inactive	inactive	inactive	inactive	93% (active)	inactive	inactive	inactive	inactive	inactive	inactive	inactive	40.9% (active)	inactive	inactive	inactive				
CCOc1ccc2[nH]c3c(N4CCN(c5ccccn5)CC4)ncnc3c2c1	inactive	inactive	inactive	inactive	83% (active)	inactive	inactive	inactive	inactive	inactive	inactive	inactive		inactive	inactive	inactive				inactive
Cc1ccccc1CN1CCCC(C(=O)Nc2ccccc2Oc2cccnc2)C1 (centres undefined)	inactive	inactive	inactive	inactive	88% (active)		inactive	inactive	inactive	inactive	inactive	inactive	39.9% (active)	inactive	inactive	inactive			51% (active)	
O=C(Cn1c(NCCCO)nc2ccccc21)c1ccc(Br)cc1	inactive	inactive	inactive	inactive	88% (active)		inactive	inactive	inactive	inactive	inactive	inactive	28.7% (active)	inactive	inactive	inactive			52% (active)	
Cc1ccc(O)c(CNc2nc3ccccc3[nH]2)c1	inactive	inactive	inactive	inactive	96% (active)		inactive	inactive	inactive	inactive	inactive	inactive	24.5% (active)	inactive	inactive	inactive			76% (active)	
